In PubChem BioAssay:
For part of these data: Measured potencies and affinities stand elsewhere. Calls of active or inactive are those of the source.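 The calls were made as follows, unless noted: active = fitted half-maximal concentration within 10 nM to 100 µM, steepness 0.5 to 2, significant signal drop, low assay interference; inactive = the rest.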

Legend:
[1] = biological target: Cell division control protein 42 homolog (Homo sapiens) (UniProt P60953); experiment: inhibition of fluorescent GTP binding to constitutively active Cdc42 – biochemical, multiplex bead flow cytometry, Bodipy-FL-GTP, dose response (AID 1333;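 active = fitted half-maximal concentration within the tested dose range, moderate curve steepness, a statistically real signal drop, and little compound fluorescence or tag-binding interference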)
[2] = biological target: Cell division control protein 42 homolog (Homo sapiens) (UniProt P60953); experiment: inhibition of fluorescent GTP binding to wildtype Cdc42 – biochemical, multiplex bead flow cytometry, Bodipy-FL-GTP, dose response (AID 1334;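 active = fitted half-maximal concentration within the tested range, moderate curve steepness, significant signal drop, and little compound fluorescence or bead-linkage interference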); details: bead-based flow cytometry, Bodipy-FL-GTP binding to GST-Cdc42; at 100 µM (top of the series) unless noted
[3] = biological target: GTPase HRas (Homo sapiens) (UniProt P01112); experiment: Ras wt fluorescent GTP loading blockade – biochemical, wildtype, multiplex bead flow cytometry, dose response (AID 1335); details: bead-based flow cytometry, Bodipy-GTP binding to GST-Ras; at 100 µM (top of the series) unless noted
[4] = tested on: Ras-related protein Rab-7a (dog), GTP binding; experiment: blockers of fluorescent GTP binding to Rab7 – biochemical, wildtype, multiplex bead flow cytometry, dose response (AID 1336; call rule not given here)
[5] = biological target: Ras-related C3 botulinum toxin substrate 1 (Homo sapiens) (UniProt P63000); experiment: inhibition of wildtype Rac1 nucleotide loading – biochemical, multiplex bead flow cytometry, dose response (AID 1340;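 active = dose curve with midpoint inside tested range, moderate steepness, plateau gap beyond fit error, low compound glow and bead-link interference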); details: GST-Rac1 beads, Bodipy-FL-GTP binding; at 100 µM (top of the series) unless noted
[6] = biological target: GTPase HRas (Homo sapiens) (UniProt P01112); experiment: blockade of GTP loading onto mutant Ras – biochemical, activated mutant, multiplex bead flow cytometry, dose response (AID 1341;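 active = dose-response curve with midpoint inside the tested range, moderate steepness, significant amplitude and little compound fluorescence or bead-attachment interference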;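 also: GST-tagged constitutively activated Ras mutant immobilized on beads and multiplexed with other GTPases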)

Chain of GTPase HRas (Homo sapiens) (P01112 whole entry, looked up): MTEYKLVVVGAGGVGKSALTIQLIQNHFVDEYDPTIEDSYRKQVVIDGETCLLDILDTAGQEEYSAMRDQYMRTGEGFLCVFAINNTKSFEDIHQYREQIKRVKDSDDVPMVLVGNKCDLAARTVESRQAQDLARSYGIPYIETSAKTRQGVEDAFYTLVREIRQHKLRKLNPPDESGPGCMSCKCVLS
Chain of Cell division control protein 42 homolog (Homo sapiens) (P60953 whole entry, looked up): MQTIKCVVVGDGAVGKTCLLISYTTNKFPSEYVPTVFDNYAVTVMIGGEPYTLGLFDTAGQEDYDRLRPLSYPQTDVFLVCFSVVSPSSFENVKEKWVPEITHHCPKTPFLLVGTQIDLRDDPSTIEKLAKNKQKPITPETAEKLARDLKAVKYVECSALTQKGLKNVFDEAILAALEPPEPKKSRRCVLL

Compound | outcome [1] | fluorescence, percent of control (lower = inhibition) [2] | GTP binding, percent of control [3] | outcome [4] | GTP binding signal, raw median fluorescence (lower = inhibition) (MCF (arbitrary fluorescence units)) [5] | outcome [6]
O=C(O)c1ccc(NS(=O)(=O)c2ccc3c(c2)C(=O)c2ccccc2C3=O)cc1 | inactive | 28.6% | 69% | inactive | 118 | inactive
COc1cccc(/C=N/Nc2nn3cnnc3c3ccccc23)c1 | inactive | 36.5% | 47.3% | inactive | 120 | inactive
O=C(/C=C/c1c(Cl)nc2ccccn12)N1CCCCC1 | inactive | 33.3% | 80.9% | inactive | 245 | inactive
O=C(O)c1cccnc1OCc1ccccc1 | inactive | 88.8% | 103% | inactive | 63.4 | inactive
O=C(O)c1ccc(CNCc2cccc(Cl)c2)s1 | inactive | 61.3% | 85.1% | inactive | 32.6 | inactive
Oc1ccc(NC(=S)N=Nc2c(O)[nH]c3ccc(Br)cc23)cc1 | inactive | 33.1% | 78.4% | inactive | 200 | inactive
COc1cccc(-n2c(SCC(=O)NCCC3=CCCCC3)nc3n[nH]c(C)c3c2=N)c1 | inactive | 70.4% | 132% | inactive | 140 | inactive
Cc1cc(/C=C2\SC(=S)N(Cc3ccco3)C2=O)c(C)n1-c1cccnc1 | inactive | 137% | 95.2% | inactive | 209 | inactive
CCn1c2ccccc2c2nc3cc(C(=O)O)ccc3nc21 | inactive | 34% | 74.6% | inactive | 161 | inactive
O=C(Nc1cc(S(=O)(=O)Nc2ccccc2Cl)ccc1O)c1sc2cc(Cl)ccc2c1Cl | inactive | 35.5% | 81.2% | inactive | 248 | inactive
CCCCOc1cccc(C#CC(=O)c2ccc([N+](=O)[O-])cc2)c1 | inactive | 59.2% | 182% | inactive | 128 | inactive
Cc1sc2nc3c4ccccc4c(NCc4ccco4)nn3c(=O)c2c1C | inactive | 94% | 104% | inactive | 123 | inactive
COc1ccc(O)c(-c2cc(C(F)(F)C(F)F)nc(-c3ccccc3)n2)c1 | inactive | 106% | 177% | inactive | 183 | inactive
COc1ccc(-n2c(C)cc(/C=C3\SC(=S)N(Cc4ccco4)C3=O)c2C)cc1 | inactive | 75.8% | 89.9% | inactive | 230 | inactive
Cc1c(C=O)c2ccccn2c1C(=O)c1ccc(Cl)c([N+](=O)[O-])c1 | inactive | 31.5% | 78.3% | inactive | 247 | inactive
COc1cccc(C2CC(c3ccccc3)Nc3ncnn32)c1 (stereo not given) | inactive | 38.6% | 80.1% | inactive | 242 | inactive
Cc1ccc(NC(=O)Nc2ccnc(-c3cccnc3)n2)cc1 | inactive | 36.6% | 73.3% | inactive | 162 | inactive
CCc1nnc2c(N(C)C)nc3ccccc3n12 | inactive | 34.8% | 76.3% | inactive | 168 | inactive
O=C(O)c1ccc(CNCc2ccccc2Cl)s1 | inactive | 62% | 86.6% | inactive | 32.2 | inactive
Cc1cc2nc3c(=O)[nH]c(=O)[nH]c3nc2c([N+](=O)[O-])c1N | inactive | 35% | 75.6% | inactive | 192 | inactive

Compound | outcome [1] | fluorescence, percent of control (lower = inhibition) [2] | GTP binding, percent of control [3] | outcome [4] | GTP binding signal, raw median fluorescence (lower = inhibition) (MCF (arbitrary fluorescence units)) [5] | outcome [6]
COc1cc2nc(=S)n(CCCN3CCOCC3)c(N)c2cc1OC | inactive | 38.1% | 79.4% | inactive | 151 | inactive
CCOC(=O)c1cnc2c(C#N)cnn2c1N | inactive | 33.6% | 72.1% | inactive | 167 | inactive
CCOc1cc(/C=N/NC(=O)c2cccs2)cc([N+](=O)[O-])c1O | inactive | 25.2% | 57.7% | inactive | 108 | inactive
NC1=NC(=O)/C(=C\c2ccc(O)c([N+](=O)[O-])c2)S1 | inactive | 26.8% | 58.3% | inactive | 116 | inactive
CCCCCN1CC(O)=C(c2ccccc2)C1=N | inactive | 82.3% | 158% | inactive | 179 | inactive
COc1ccc(OC)c(/C=N/NC(=O)c2ccc(Cn3cc([N+](=O)[O-])cn3)o2)c1 | inactive | 30.5% | 66.3% | inactive | 159 | inactive
N#C/C(=C\c1cccnc1)c1nc2ccccc2[nH]1 | inactive | 32.6% | 82.7% | inactive | 251 | inactive
COc1cc(-c2cc(-c3ccc(O)cc3)nc(N)c2C#N)ccc1O | inactive | 28% | 70.9% | inactive | 158 | inactive
COc1cc2[nH]c(=S)nc(NCC3CCCO3)c2cc1OC (stereo not given) | inactive | 59.4% | 152% | inactive | 177 | inactive
Cc1cc([N+](=O)[O-])ccc1N=Nc1c(N)[nH]n(-c2ccccc2)c1=O | inactive | 38.4% | 85% | inactive | 225 | inactive
O=C1c2oc3ccc(Br)cc3c(=O)c2C(c2cccc(F)c2)N1CCO (stereo not given) | inactive | 36.4% | 81.2% | inactive | 276 | inactive
Cc1ccc(C)c(OCc2ccc(C(=O)O)o2)c1 | inactive | 63.2% | 87.7% | inactive | 39.9 | inactive
CCOC(=O)N1CCN(Cc2cn[nH]c2-c2cc3ccccc3o2)CC1 | inactive | 34.4% | 82.1% | inactive | 246 | inactive
O=C(O)c1cc(-c2ccc(/C=C3/SC(=S)N(Cc4ccccc4)C3=O)o2)ccc1Cl | inactive | 31.5% | 61.5% | inactive | 154 | inactive
CC(C)c1cc(NCc2ccccn2)n2c(nc3ccccc32)c1C#N | inactive | 34.4% | 77.4% | inactive | 178 | inactive
COc1cc(C(=S)NCc2ccccc2)cc(Br)c1O | inactive | 23.5% | 56.3% | inactive | 246 | inactive
Cn1c(=O)c2c(nc(N/N=C/c3ccco3)n2C)n(C)c1=O | inactive | 31.1% | 69.2% | inactive | 165 | inactive
Cc1cccc(CSc2ncccc2C(=O)O)c1 | inactive | 69.2% | 70.8% | inactive | 314 | inactive
Cc1ccc(OCCn2c(SCC(=O)O)nc3ccccc32)cc1 | inactive | 59% | 86.2% | inactive | 35.2 | inactive
O=C(Nc1cccc2ccccc12)c1cnccn1 | inactive | 85.4% | 156% | inactive | 181 | inactive

Compound | outcome [1] | fluorescence, percent of control (lower = inhibition) [2] | GTP binding, percent of control [3] | outcome [4] | GTP binding signal, raw median fluorescence (lower = inhibition) (MCF (arbitrary fluorescence units)) [5] | outcome [6]
O=C(O)Cn1c(SCCOc2ccccc2Cl)nc2ccccc21 | inactive | 60.2% | 86.5% | inactive | 30.5 | inactive
CCOc1ccccc1CNCc1sc(C(=O)O)cc1C | inactive | 59.6% | 79.1% | inactive | 33.1 | inactive
COc1ccc(NC(=S)N(CCN(C)C)C(C)c2ccco2)cc1Cl (stereo not given) | inactive | 49.2% | 60.4% | inactive | 210 | inactive
CCCCNc1nc(=S)[nH]c2cc(OC)c(OC)cc12 | inactive | 37.9% | 47.8% | inactive | 110 | inactive
O=C(OC(C(=O)NCc1cccs1)c1ccccn1)c1cccs1 (stereo not given) | inactive | 83.4% | 162% | inactive | 175 | inactive
COc1cc(/C=N/NC(=O)C(Cc2c[nH]c3ccccc23)NC(=O)OCc2ccccc2)cc([N+](=O)[O-])c1O (stereo not given) | inactive | 29.6% | 74% | inactive | 208 | inactive
COc1ccc2c(C)cc3nncn3c2c1 | inactive | 51.4% | 92.8% | inactive | 202 | inactive
COc1ccccc1CNCc1ccc(C(=O)O)s1 | inactive | 64.5% | 87.8% | inactive | 33.8 | inactive
Cc1cccc(S(=O)(=O)c2c(N)n(/N=C/c3cccnc3)c3nc4ccccc4nc23)c1 | inactive | 81.3% | 51.7% | inactive | 135 | inactive
CCCN(N=Nc1cccc([N+](=O)[O-])c1)c1cccc([N+](=O)[O-])c1 | inactive | 84.9% | 156% | inactive | 170 | inactive
COc1cc(NC(=O)c2cccs2)c(OC)cc1NC(=O)CCC(=O)Nc1cccc2ncccc12 | inactive | 32.3% | 72.4% | inactive | 144 | inactive
CC1(C)Cc2c(sc(NC(=O)c3ccc(Br)o3)c2C#N)CO1 | inactive | 49.4% | 62.3% | inactive | 212 | inactive
O=[N+]([O-])c1cc(Br)c(O)c(C=Nc2ccc(N3CCOCC3)cc2)c1 | inactive | 30.7% | 79.8% | inactive | 218 | inactive
CCCNC(=O)Cn1c(=O)/c(=C\c2ccc(-c3ccc([N+](=O)[O-])cc3)o2)s/c1=C\C(=O)C(C)(C)C | inactive | 115% | 126% | inactive | 300 | inactive
O=C(O)c1cn(CCOc2ccccc2Cl)c2ccccc12 | inactive | 99.8% | 110% | inactive | 86 | inactive
c1ccc2[nH]c3cc4ncnc4cc3nc2c1 | inactive | 31.7% | 70.1% | inactive | 189 | inactive
Cc1ccc(C(=O)O)c(NCc2c(C)cccc2C)n1 | inactive | 58.8% | 224% | inactive | 54.1 | inactive
COc1ccc(O)c(CN2CCN(CCc3ccccc3)C(CCO)C2)c1 (stereo not given) | inactive | 37.3% | 84.3% | inactive | 273 | inactive
Cc1ccc(-c2nnc3c4ccccc4c(C)nn23)cc1S(=O)(=O)N1CCN(CCO)CC1 | inactive | 38.3% | 86.6% | inactive | 238 | inactive
Cc1[nH]c2ccccc2c1/C=C/C(=O)c1ccccc1 | inactive | 68.9% | 81.7% | inactive | 216 | inactive
